Screens (PubChem BioAssay)
ATXN2 expr inh: inhibitors of ATXN2 expression; AID 1745845; Potency, µM (doses to about 57 µM), hits mostly inhibitors; 360,000 tested, 0.72% active; HEK-293 ATXN2-luciferase reporter, luminescence, 24 h; further: nearly all actives have a fitted effect of over 55% in size
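ATXN2-luciferase reporter cells (luciferase flanked by upstream and downstream ATXN2 gene portions) were treated 24 h at 37 °C with compounds at up to 57 uM. SteadyGlo luminescence gave expression; GF-AFC fluorescence gave viability.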
TGFb inhibitor: inhibitors of TGF-b signaling; HepG2 CAGA-GFP TGF-b/SMAD3 reporter, GFP fluorescence, 18 h; TGF-beta stimulated, 500 pg/mL final; 410,000 tested, 1.2% active; Potency, µM (top dose mostly 46.1 µM), most hits filed as inhibitors; further: nearly all actives have a fitted effect of over 65% in size
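Inhibition was scored as loss of TGF-beta-induced (500 pg/mL final, 18 hours, 37 degrees C) GFP in HEPG2 cells carrying a CAGA-GFP reporter, in DMEM with 1% FBS. Well GFP was summed per cell; Activity was normalised to unstimulated and stimulated DMSO wells, then concentration-response fitting.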
HT1080NT lethal: kills 2HG-producing HT-1080-NT fibrosarcoma cells. HT-1080-NT fibrosarcoma viability, CellTiter-Glo ATP luminescence, 48 h. 360,000 tested, 1.6% active. Potency, µM (titrated, usually from 46.1 µM), usual class: cytotoxic. AID 686970;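 further: NT is the 2HG producing partner of a matched IDH1 knockdown line; nearly all actives have a fitted effect of over 55% in size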
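Read-out is CellTiter-Glo luminescence after 10 minutes at room temperature, following 48 hours' compound treatment of HT-1080-NT cells (750 cells/well, RPMI, 5% FBS, 37 degrees C).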
HepG2 tox: kills HepG2 cells in TGF-b inhibitor counter-screen. HepG2 CAGA-GFP viability, ATP luminescence, 18 h. AID 588856. 410,000 tested, 0.76% active. Potency, µM (top dose mostly 46.1 µM), actives largely listed as cytotoxic
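CellTiter-Glo luminescence gave cytotoxicity after 18 hours at 37 degrees C. The cells were HepG2 CAGA-GFP in 1% FBS DMEM, stimulated with 500 pg/mL TGF-beta after compound addition. %Activity was normalised to no-cell wells (complete cell-killing) and DMSO (no toxicity), and curves were fitted and classified.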
ATXN viability: viability counter-screen for ATXN expression inhibitors | AID 651635 | S2 cells (HEK-293 line with an ATXN2-luciferase reporter) viability, CellTiter-Fluor protease fluorescence, 24 h | Potency, µM (highest dose often 56.7 µM), hits mostly cytotoxic | 400,000 tested, 0.49% active; further: nearly all actives have a fitted effect of over 40% in size
HT1080 IDH1KD tx: toxicity to HT-1080 IDH1 knockdown cells (counter line); HT-1080 IDH1 knockdown viability, ATP luminescence, 48 h; Potency, µM (titrated, usually from 46.1 µM), hits mostly cytotoxic; 360,000 tested, 2% active
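HT-1080-IDH1KD cells (IDH1 knocked down), 750/well in RPMI with 5% FBS, treated with compound 48 h at 37 degrees C. Viability by CellTiter-Glo luminescence, normalised to DMSO and no-cell wells; concentration-response curves classed.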
A number is an active result; - = inactive; ? = inconclusive; . = not tested or not shown; ! = a repeat was not active. Rows were chosen to be rich in hits. Some 3.9% of all compounds tested hit in one or more screens of this group. The call rests on the fitted dose curve; in most records, active means well fitted curve in the direction sought with a large enough effect; inconclusive means small, poorly fitted or top-dose-only effect, or another doubt; inactive means no such curve, though single readings can be large; an effect the other way counts as inactive or inconclusive.

SMILES	ATXN2 expr inh	TGFb inhibitor	HT1080NT lethal	HepG2 tox	ATXN viability	HT1080 IDH1KD tx
CCC(=O)Nc1cccc(-c2ccc(N3CCC(C)CC3)nn2)c1	.	-	-	-	-	-
O=c1cc(Nc2ccc3c(c2)OCCO3)[nH]c(=O)n1-c1ccc(Br)cc1	?	?	?	-	-	?
Cc1ccccc1S(=O)(=O)N1[C@@H](c2ccc(Br)cc2)C(C(=O)O)=CC[C@H]1c1ccc(Cl)cc1	-	18µM	-	-	?	-
CCCCCCCCCCCC(=O)NC(C(=O)O)C(O)c1ccccc1 (configuration not stated)	-	-	-	-	-	-
COc1cccc(NC(=O)CSC2=C(C#N)C(c3ccco3)C3=C(CCCC3=O)N2)c1 (configuration not stated)	-	-	9.2µM	-	-	7.3µM
Cc1ccc2c(c1)C(=O)C(=O)N2Cc1ccc(OC(C)C)cc1	?	10µM	.	-	?	.
COc1ccccc1CNc1nc(NCc2cccs2)nc2ccsc12	?	11µM	?	-	?	?
NS(=O)(=O)c1ccc(CCN2C(=O)/C(=C\c3ccc(Cl)cc3)SC2=S)cc1	25µM	-	-	-	.	-
O=C(NCCCc1nc2ccccc2n1Cc1ccc(F)cc1)C1CCCCC1	-	12.6µM	.	-	?	.
CC(C)C[C@H](NC(=O)c1[nH]cnc1C(=O)N[C@@H](Cc1ccccc1)C(=O)OC(C)(C)C)C(=O)OCc1ccccc1	-	?	?	-	?	?
S=C(NCc1ccccc1)C(=S)NCc1ccccc1	-	-	-	-	?	-
CCOc1ccccc1NC(=O)CCc1c(C)nc2c(c(C)nn2-c2ccccc2)c1C	-	-	.	-	-	.
COCCCNC(=O)c1ccc(Cn2c(=O)c3ccccc3n(CC(=O)Nc3c(C)cccc3C)c2=O)cc1	-	-	.	-	-	.
N=c1c2c(n(Cc3ccccc3)c3c1CCC3)CCC2	-	-	?	-	-	?
O=C(Nc1nc(-c2ccccn2)cs1)c1ccc(-c2ccccc2F)o1	?	14.1µM	?	-	?	?
COC(=O)C1CCN(Cc2ccc(OCCCN3CCN(c4ccc([N+](=O)[O-])cc4)CC3)cc2)CC1	.	-	-	-	-	14.6µM
COc1cc(Cl)c(C)cc1NC(=O)c1ccc2c(Cl)c3c(nc2c1)CCC3	-	-	.	-	-	.
NC(N)=N/N=C/c1ccc(OCc2ccccc2)cc1	?	?	18µM	13µM	?	?
CC(C)c1ccc(N=C2N=C(N)c3ccccc32)cc1	?	?	18.4µM	-	.	?
Cc1ccc2c(=O)c(C(=O)c3cccc(Cl)c3)cn(CC(=O)NCc3ccc(F)cc3)c2n1	.	-	.	-	.	.
CCOc1ccc(CNC(=O)C2CCN(S(=O)(=O)c3cn(C)cn3)CC2)cc1	.	-	.	-	.	.
COC(=O)[C@@H]1C[C@]2(OC(=O)c3ccccc3)C=CC(=O)C[C@@H]2N1C(=O)OCc1ccccc1	14.1µM	?	?	-	.	?
O=C1N/C(=N/c2ccccn2)SC1Cc1ccccc1 (configuration not stated)	-	-	?	-	-	10µM
CCOc1cccc(C2c3[nH]c4ccccc4c3CCN2C(=O)Cc2cccc(OCC)c2OCC)c1 (configuration not stated)	-	-	.	-	?	.
Cc1nn2c(NCc3ccccn3)cc(C(C)C)nc2c1-c1ccccc1	.	11µM	-	-	?	?
SMILES	ATXN2 expr inh	TGFb inhibitor	HT1080NT lethal	HepG2 tox	ATXN viability	HT1080 IDH1KD tx
COc1cc(C(=O)OCC(=O)Nc2sccc2C(N)=O)cc(OC)c1OC	?	-	?	-	?	7.3µM
Cc1cc(C)cc(NC(=O)C2CC23CCN(Cc2ccc4ncccc4c2)CC3)c1 (configuration not stated)	.	.	.	.	-	.
CN(C(=O)COc1coc(CN2CCN(c3ccccc3)CC2)cc1=O)c1ccccc1	-	-	-	-	-	-
O=[N+]([O-])c1ccc(CNc2ccc(Cl)cc2)s1	-	?	-	-	-	-
Cc1ccc(OCC(=O)N2N=C(C(F)(F)F)CC2(O)C(C)(C)C)cc1C (configuration not stated)	?	?	-	-	?	-
COc1cc(-c2coc3c(C(=O)NCc4ccccc4)cccc23)ccc1O	-	-	18µM	-	?	?
CCc1nc(C)cn1S(=O)(=O)c1ccc(Cl)c(Cl)c1OC	.	?	.	-	.	.
CCCc1nc2ccc(C)cn2c1Cc1ccccc1OC	?	?	?	-	.	18.4µM
CCOC(=O)CN1C(=O)N[C@@H](c2cccc(C(F)(F)F)c2)C(C(=O)OC)=C1C	-	-	-	-	-	-
COc1ccc2c(c1OC)C(=O)OC2c1ccc(O)cc1 (configuration not stated)	.	-	.	-	.	.
CC(C)c1ccc(NC(=O)c2cc(S(=O)(=O)NCCC3=CCCCC3)ccc2F)cc1	?	?	.	13µM	?	.
